Assay results reported in ChEMBL document CHEMBL3433997, “St. Jude Leishmania screening dataset” (2016).
Where “and” joins values, the source holds several entries; their conditions need not be identical. Equal entries are not always repeated.

Target: Solute carrier family 2, facilitated glucose transporter member 1 (Homo sapiens) (UniProt P11166)
Test: ST_JUDE_LEISH: Cytotoxicity at 2uM final concentration against transgenic Leishmania Mexicana promastigotes LmGLUT1 that are glucose transport deficient and complemented with the human glucose transporter GLUT1. Activity is measured by DNA content using SYBR green in vitro
Format: functional

Sequence of Solute carrier family 2, facilitated glucose transporter member 1 (Homo sapiens) (P11166 whole entry): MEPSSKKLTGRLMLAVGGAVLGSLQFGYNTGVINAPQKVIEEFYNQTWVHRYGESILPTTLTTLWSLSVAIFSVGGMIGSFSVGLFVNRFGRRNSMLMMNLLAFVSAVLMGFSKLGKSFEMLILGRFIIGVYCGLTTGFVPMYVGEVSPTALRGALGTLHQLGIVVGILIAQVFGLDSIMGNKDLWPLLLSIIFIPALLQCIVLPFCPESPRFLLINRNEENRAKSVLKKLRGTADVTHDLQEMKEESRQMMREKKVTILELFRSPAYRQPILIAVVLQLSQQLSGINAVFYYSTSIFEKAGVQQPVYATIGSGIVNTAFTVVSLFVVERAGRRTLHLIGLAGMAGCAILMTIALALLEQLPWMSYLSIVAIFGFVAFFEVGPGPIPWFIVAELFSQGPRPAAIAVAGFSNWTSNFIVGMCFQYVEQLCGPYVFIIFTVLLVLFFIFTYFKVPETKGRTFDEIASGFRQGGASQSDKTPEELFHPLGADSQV

COc1cccc(/C=C/C(=O)NC2CCC(CN3CCC(c4c[nH]c5ccccc45)CC3)CC2)c1 (stereo not drawn) was tested. Which inhibition did it give?
Its inhibition is 2.16% and -1.74%.

How did the inhibition turn out when CNCCN(C)C(=O)Oc1c(Br)c(C)nc(C)c1-c1ccc(Oc2ccc(OC(F)(F)F)cc2)cc1 was run?
Its inhibition is 2.73%.

How did the inhibition turn out when COc1ccc(CC(C)NCC(O)c2cccc(C(F)(F)F)c2)cc1F (stereo not drawn) was run?
Its inhibition is 1.15%.

CN1CC[C@H](N(Cc2ccccc2F)c2ccc(C#N)c(Cl)c2)C1 was tested. Which inhibition did it give?
Its inhibition is 2.58%.

For CCCc1ccc2c(c1O)CCC(N(CCC)CCC)C2 (stereo not drawn), which inhibition is on record?
Its inhibition is 2.32%.

How did the inhibition turn out when COc1cc(C=CC(=O)N2CCC(CN3CCC(c4c[nH]c5ccccc45)CC3)CC2)cc(OC)c1 was run?
Its inhibition is 2.61%.

CC[C@H]1CN2CC[C@H]1C[C@H]2[C@H](O)c1cc(-c2ccccc2C(F)(F)F)nc2ccc(OC)cc12 was tested. Which inhibition did it give?
The inhibition was 0.61%.

Which inhibition does the source give for Cc1[nH]c2ccc(O)cc2c1C1CCN(CC2CCC(NC(=O)/C=C/c3ccc(Cl)c(Cl)c3)CC2)CC1 (stereo not drawn) here?
Its inhibition is 0.37%.

O=C(CCC(=O)c1ccc2c3c(cccc13)CC2)NC1CCC(CN2CCC(c3c[nH]c4ccccc34)CC2)CC1 (stereo not drawn) was tested. Which inhibition did it give?
Its inhibition is 3.08%.

Which inhibition does the source give for Cc1ccc(CC(C)NCC(O)c2cccc(C#N)c2)cc1 (stereo not drawn) here?
The inhibition was 9.34%.

Which inhibition does the source give for CC[C@H]1CN2CC[C@@H]1C[C@H]2[C@H](O)c1cc(-c2cccnc2)nc2ccc(OC)cc12 here?
The inhibition was 4.01%.

With COc1cccc(C2(C)CCN(CCCCNC(=O)c3ccc(NC(=O)c4ccc(Cl)cc4)cc3)CC2)c1 as the compound, how does the inhibition read?
Its inhibition is -1.81%.

With O=C(C=Cc1ccc(-c2ccccc2)cc1)NC1CCC(CN2CCC(c3c[nH]c4ccccc34)CC2)CC1 (stereo not drawn) as the compound, how does the inhibition read?
Its inhibition is 6.41% and 5.7%.

For CC(Cc1ccc(CSC(C)C)cc1)NCC(O)c1cccc(Cl)c1 (stereo not drawn), which inhibition is on record?
Its inhibition is 3.54%.

With C=C[C@H]1CN2CC[C@H]1C[C@H]2[C@H](OS(=O)(=O)O)c1ccnc2ccccc12 as the compound, how does the inhibition read?
The inhibition was 9.31%.

How did the inhibition turn out when COc1c(F)cc(CC(C)NCC(O)c2cccc(Cl)c2)cc1F (stereo not drawn) was run?
Its inhibition is -0.28%.

For CC[C@H]1CN2CC[C@@H]1C[C@H]2[C@H](O)c1ccnc2ccc(OC)cc12, which inhibition is on record?
The inhibition was 0.79%.

With O=C(/C=C/c1ccc(Cl)c(Cl)c1)NC1CCC(CN2CCC(c3c[nH]c4ccc(O)cc34)CC2)CC1 (stereo not drawn) as the compound, how does the inhibition read?
The inhibition was 1.43% and 1.97%.

For CC(=O)C1(c2ccccc2)CCN(CCC2(c3ccc(Cl)c(Cl)c3)CN(C(=O)Nc3cccc(C(F)(F)F)c3)CCO2)CC1 (stereo not drawn), which inhibition is on record?
Its inhibition is 7.51%.

With Cc1[nH]c2ccccc2c1C1=CCN(CCCCC23CCCc4cccc(c42)NC3=O)CC1 (stereo not drawn) as the compound, how does the inhibition read?
Its inhibition is 2.64%.

Which inhibition does the source give for O=C(NC1CCC(CN2CCC(c3c[nH]c4ccccc34)CC2)CC1)c1cc(-c2ccccc2Cl)oc1C(F)(F)F (stereo not drawn) here?
The inhibition was 0.8%.

O=C(/C=C/c1cc(C(F)(F)F)ccc1F)N1CCC(CN2CCC(c3c[nH]c4ccccc34)CC2)CC1 was tested. Which inhibition did it give?
Its inhibition is 1.52%.

COc1ccc(C2CNCc3c2cc(OC)c(OC)c3Cl)cc1 (stereo not drawn) was tested. Which inhibition did it give?
The inhibition was 4.33%.

With CCCCCSc1cc(O)c(C(CNC)C(C)C)cc1OC (stereo not drawn) as the compound, how does the inhibition read?
Its inhibition is 1.1%.

Which inhibition does the source give for O=P(O)(O)Oc1c(Br)cc(Br)cc1-c1cc(Br)cc(Br)c1O here?
The inhibition was 0.02%.

Which inhibition does the source give for Cc1cccc2c(C3CCN(CC4CCC(NC(=O)/C=C/c5ccc(Cl)c(Cl)c5)CC4)CC3)c[nH]c12 (stereo not drawn) here?
Its inhibition is 10.9%.

With COCC(=O)N(Cc1ccccc1-c1cccc(CNCCc2ccccc2)c1)C1CCN(Cc2ccccc2)CC1 as the compound, how does the inhibition read?
The inhibition was 0.81%.

For CC(=O)Nc1ccc2[nH]cc(C3CCN(CC4CCC(NC(=O)/C=C/c5ccc(Cl)c(Cl)c5)CC4)CC3)c2c1 (stereo not drawn), which inhibition is on record?
Its inhibition is -0.34% and -0.54%.

With CC1=C(C(=O)NC2CCC(CN3CCC(c4c[nH]c5ccccc45)CC3)CC2)Cc2ccccc21 (stereo not drawn) as the compound, how does the inhibition read?
The inhibition was -3.48% and -2.8%.

How did the inhibition turn out when Cc1ccc(C2(O)CC3CCC(C2)N3C)cc1 (stereo not drawn) was run?
The inhibition was 2.44%.

Which inhibition does the source give for Cc1ccc(CC(C)NCC(O)c2cccc(C(F)(F)F)c2)c(C)c1 (stereo not drawn) here?
Its inhibition is 1.64%.

For Cc1cc(N)nc2ccc(CNCCc3ccccc3Br)cc12, which inhibition is on record?
Its inhibition is 1.91%.

For CC1(C)CCCN(C(=O)Cc2ccc3c(c2)CCCC3)C1CN1CC=CC1 (stereo not drawn), which inhibition is on record?
Its inhibition is 8.1%.

With O=C(NCc1ccc(S(=O)(=O)N2CCC(CN3CCC(c4c[nH]c5ccccc45)CC3)CC2)s1)c1ccccc1 as the compound, how does the inhibition read?
The inhibition was 3.85%.

CC(C)CCNC(=O)c1cc(C(=O)c2cc(F)ccc2O)cn(CCC(C)C)c1=O was tested. Which inhibition did it give?
Its inhibition is 3.21%.

With COC(=O)/C=C/c1ccc(CC(C)NCC(O)c2cccc(Br)c2)cc1 (stereo not drawn) as the compound, how does the inhibition read?
Its inhibition is 1.85%.

CCCCCc1cc(O)c2c3c(c(=O)oc2c1)CN(C)CC3 was tested. Which inhibition did it give?
Its inhibition is 2.93%.

For Cc1cc(NC(=O)[C@@H](Nc2ccc(C#N)c3ccccc23)C2CCCCC2)ccc1F, which inhibition is on record?
The inhibition was -1.97%.

Cn1cc(CN2CCC(CCOC(c3ccccc3)c3ccccc3)CC2)cn1 was tested. Which inhibition did it give?
The inhibition was 12.3%.

Target: Hexose transporter 1 (Plasmodium falciparum) (UniProt O97467)
Test: ST_JUDE_LEISH: Cytotoxicity at 2uM final concentration against transgenic Leishmania Mexicana promastigotes LmPfHT that are glucose transport deficient and complemented with the Plasmodium falciparum hexose transporter. Activity is measured by DNA content using SYBR green in vitro
Format: functional

COc1cccc(/C=C/C(=O)NC2CCC(CN3CCC(c4c[nH]c5ccccc45)CC3)CC2)c1 (stereo not drawn) was tested. Which inhibition did it give?
Its inhibition is -0.63% and -2.74%.

With CNCCN(C)C(=O)Oc1c(Br)c(C)nc(C)c1-c1ccc(Oc2ccc(OC(F)(F)F)cc2)cc1 as the compound, how does the inhibition read?
Its inhibition is 3.16%.

With COc1ccc(CC(C)NCC(O)c2cccc(C(F)(F)F)c2)cc1F (stereo not drawn) as the compound, how does the inhibition read?
Its inhibition is 1.15%.

For CN1CC[C@H](N(Cc2ccccc2F)c2ccc(C#N)c(Cl)c2)C1, which inhibition is on record?
The inhibition was 3.02%.

With CCCc1ccc2c(c1O)CCC(N(CCC)CCC)C2 (stereo not drawn) as the compound, how does the inhibition read?
The inhibition was 2.51%.

With COc1cc(C=CC(=O)N2CCC(CN3CCC(c4c[nH]c5ccccc45)CC3)CC2)cc(OC)c1 as the compound, how does the inhibition read?
Its inhibition is 0.72%.

For CC[C@H]1CN2CC[C@H]1C[C@H]2[C@H](O)c1cc(-c2ccccc2C(F)(F)F)nc2ccc(OC)cc12, which inhibition is on record?
The inhibition was 1.6%.

How did the inhibition turn out when Cc1[nH]c2ccc(O)cc2c1C1CCN(CC2CCC(NC(=O)/C=C/c3ccc(Cl)c(Cl)c3)CC2)CC1 (stereo not drawn) was run?
Its inhibition is 0.95%.

O=C(CCC(=O)c1ccc2c3c(cccc13)CC2)NC1CCC(CN2CCC(c3c[nH]c4ccccc34)CC2)CC1 (stereo not drawn) was tested. Which inhibition did it give?
Its inhibition is 3.49%.

For Cc1ccc(CC(C)NCC(O)c2cccc(C#N)c2)cc1 (stereo not drawn), which inhibition is on record?
Its inhibition is 13.4%.

Which inhibition does the source give for CC[C@H]1CN2CC[C@@H]1C[C@H]2[C@H](O)c1cc(-c2cccnc2)nc2ccc(OC)cc12 here?
Its inhibition is 4.01%.

How did the inhibition turn out when COc1cccc(C2(C)CCN(CCCCNC(=O)c3ccc(NC(=O)c4ccc(Cl)cc4)cc3)CC2)c1 was run?
Its inhibition is -1.78%.

With O=C(C=Cc1ccc(-c2ccccc2)cc1)NC1CCC(CN2CCC(c3c[nH]c4ccccc34)CC2)CC1 (stereo not drawn) as the compound, how does the inhibition read?
The inhibition was 7.57% and 7.18%.

With CC(Cc1ccc(CSC(C)C)cc1)NCC(O)c1cccc(Cl)c1 (stereo not drawn) as the compound, how does the inhibition read?
Its inhibition is 3.54%.

With C=C[C@H]1CN2CC[C@H]1C[C@H]2[C@H](OS(=O)(=O)O)c1ccnc2ccccc12 as the compound, how does the inhibition read?
The inhibition was 8.07%.

With COc1c(F)cc(CC(C)NCC(O)c2cccc(Cl)c2)cc1F (stereo not drawn) as the compound, how does the inhibition read?
Its inhibition is -0.81%.

How did the inhibition turn out when CC[C@H]1CN2CC[C@@H]1C[C@H]2[C@H](O)c1ccnc2ccc(OC)cc12 was run?
Its inhibition is 0.55%.

For O=C(/C=C/c1ccc(Cl)c(Cl)c1)NC1CCC(CN2CCC(c3c[nH]c4ccc(O)cc34)CC2)CC1 (stereo not drawn), which inhibition is on record?
The inhibition was 0.14% and 2.98%.

For CC(=O)C1(c2ccccc2)CCN(CCC2(c3ccc(Cl)c(Cl)c3)CN(C(=O)Nc3cccc(C(F)(F)F)c3)CCO2)CC1 (stereo not drawn), which inhibition is on record?
Its inhibition is 4.19%.

Which inhibition does the source give for Cc1[nH]c2ccccc2c1C1=CCN(CCCCC23CCCc4cccc(c42)NC3=O)CC1 (stereo not drawn) here?
The inhibition was 2.98%.

With O=C(NC1CCC(CN2CCC(c3c[nH]c4ccccc34)CC2)CC1)c1cc(-c2ccccc2Cl)oc1C(F)(F)F (stereo not drawn) as the compound, how does the inhibition read?
Its inhibition is 1.05%.

O=C(/C=C/c1cc(C(F)(F)F)ccc1F)N1CCC(CN2CCC(c3c[nH]c4ccccc34)CC2)CC1 was tested. Which inhibition did it give?
Its inhibition is 1.34%.

COc1ccc(C2CNCc3c2cc(OC)c(OC)c3Cl)cc1 (stereo not drawn) was tested. Which inhibition did it give?
The inhibition was 4.69%.

CCCCCSc1cc(O)c(C(CNC)C(C)C)cc1OC (stereo not drawn) was tested. Which inhibition did it give?
The inhibition was -1.89%.

O=P(O)(O)Oc1c(Br)cc(Br)cc1-c1cc(Br)cc(Br)c1O was tested. Which inhibition did it give?
Its inhibition is 1.27%.

Which inhibition does the source give for Cc1cccc2c(C3CCN(CC4CCC(NC(=O)/C=C/c5ccc(Cl)c(Cl)c5)CC4)CC3)c[nH]c12 (stereo not drawn) here?
The inhibition was 9.79%.

For COCC(=O)N(Cc1ccccc1-c1cccc(CNCCc2ccccc2)c1)C1CCN(Cc2ccccc2)CC1, which inhibition is on record?
The inhibition was 0.92%.

How did the inhibition turn out when CC(=O)Nc1ccc2[nH]cc(C3CCN(CC4CCC(NC(=O)/C=C/c5ccc(Cl)c(Cl)c5)CC4)CC3)c2c1 (stereo not drawn) was run?
The inhibition was -0.56% and -1.03%.

Which inhibition does the source give for CC1=C(C(=O)NC2CCC(CN3CCC(c4c[nH]c5ccccc45)CC3)CC2)Cc2ccccc21 (stereo not drawn) here?
Its inhibition is 2.28% and -2.66%.

How did the inhibition turn out when Cc1ccc(C2(O)CC3CCC(C2)N3C)cc1 (stereo not drawn) was run?
The inhibition was 2.72%.

Cc1ccc(CC(C)NCC(O)c2cccc(C(F)(F)F)c2)c(C)c1 (stereo not drawn) was tested. Which inhibition did it give?
The inhibition was 0.6%.

How did the inhibition turn out when Cc1cc(N)nc2ccc(CNCCc3ccccc3Br)cc12 was run?
The inhibition was 1.25%.

How did the inhibition turn out when CC1(C)CCCN(C(=O)Cc2ccc3c(c2)CCCC3)C1CN1CC=CC1 (stereo not drawn) was run?
Its inhibition is 8.82%.

O=C(NCc1ccc(S(=O)(=O)N2CCC(CN3CCC(c4c[nH]c5ccccc45)CC3)CC2)s1)c1ccccc1 was tested. Which inhibition did it give?
The inhibition was 3.63%.

CC(C)CCNC(=O)c1cc(C(=O)c2cc(F)ccc2O)cn(CCC(C)C)c1=O was tested. Which inhibition did it give?
The inhibition was 2.53%.

Which inhibition does the source give for COC(=O)/C=C/c1ccc(CC(C)NCC(O)c2cccc(Br)c2)cc1 (stereo not drawn) here?
The inhibition was 0.16%.

How did the inhibition turn out when CCCCCc1cc(O)c2c3c(c(=O)oc2c1)CN(C)CC3 was run?
Its inhibition is 2.18%.

Which inhibition does the source give for Cc1cc(NC(=O)[C@@H](Nc2ccc(C#N)c3ccccc23)C2CCCCC2)ccc1F here?
Its inhibition is -0.16%.

Cn1cc(CN2CCC(CCOC(c3ccccc3)c3ccccc3)CC2)cn1 was tested. Which inhibition did it give?
Its inhibition is 9.95%.
